From PubChem BioAssay AID463173 (ICCB-Longwood Screening Facility, Harvard Medical School, 2010)
The campaign covered roughly 52,000 compounds. About 1,700 (3.3%) were called active. Cut-off read from the data, not from the text of the source: active = survival mostly below about 52% (no sharp cut-off); inactive = mostly above about 56%. Shown is part of a subset that was picked to be rich in actives.

system: Wild type; assay: growth inhibition of S. aureus wild type versus tarO mutant, primary screen, teichoic acid synthesis inhibitors, RN4220, OD600 (AID 463173); conditions: S. aureus RN4220 wild type/DeltatarO growth, OD600, 18 h, stronger effect = lower value, screened at 18.75 µg/mL (by protocol)

SMILES	survival
CCOc1ccc(-c2nc3c(c(SCC(=O)N4CCCCC4)n2)Cc2cccc(OC)c2O3)cc1	75% (inactive)
CC1(C)CC(=O)c2cc(-c3nc(-c4ccc(Cl)cc4)cs3)c(=O)n(-c3ccc(Cl)cc3)c2C1	67% (inactive)
CC(=O)c1cccc(NC(=O)Cn2c(=O)c(CNc3ccc(C)cc3)cc3cc4c(cc32)OCCO4)c1	77% (inactive)
Cc1ccc(NS(=O)(=O)c2ccc3c(c2)NC(=O)CCS3)c(Br)c1	-3% (active)
COc1ccc(NC(=O)c2nc(S(=O)(=O)Cc3ccc(C)cc3)ncc2Cl)cc1	81% (inactive)
CCOc1ccc(C(=O)c2cn(CC(=O)Nc3cc(OC)ccc3OC)c3cc(OC)c(OC)cc3c2=O)cc1	68% (inactive)
O=C(NC1CC(=O)N(c2ccc(Cl)cc2)C1)c1ccc(S(=O)(=O)N2CCOCC2)cc1 (stereo unspecified)	91% (inactive)
COc1ccc(C(=O)c2cn(CC(=O)Nc3cc(C)ccc3C)c3nc(C)ccc3c2=O)cc1	146% (inactive)
CCOC(=O)c1cnc2c(C)c(Cl)ccc2c1NCCc1ccc(OC)c(OC)c1	4% (active)
CCOC(=O)c1cc(-c2ccccc2)n(-c2cccc(C(=O)Nc3cccc(C(C)=O)c3)c2)c1C	70% (inactive)
COc1ccc(-c2noc(-c3ccccc3NC(=O)c3cc(OC)c(OC)c(OC)c3)n2)cc1	79% (inactive)
CCOC(=O)CC(N)c1ccc2c(c1)OCO2 (stereo unspecified)	111% (inactive)
CCOc1ccccc1NC(=O)CN1C=NS(=O)(=O)c2ccccc21	59% (inactive)
CC(=O)Nc1c(C)nn(-c2ccccc2)c1N1CCC(C(=O)NCc2ccccc2Cl)CC1	-4% (active)
COc1cccc(CNC(=O)CCCN2C(=O)CSc3c2c(C)nn3-c2ccccc2)c1	89% (inactive)
Cc1ccc(C)c(NC(=O)CSc2nc3ccccc3nc2N2CCOCC2)c1	76% (inactive)
Cc1cccc(NS(=O)(=O)c2ccc3nc(-c4ccccc4)[nH]c3c2)c1C	129% (inactive)
COc1ccccc1Nc1cc(C)nc2nc(-c3ccccc3)nn12	14% (active)
COc1ccc(-c2nc3ccccc3o2)cc1NC(=O)COc1ccc(C(C)(C)C)cc1	2% (active)
CCc1ccc(NCc2cccn2-c2nnc(N3CCCCCC3)s2)cc1	-1% (active)
COc1ccccc1C(=O)Nc1ccc(OCc2cc(=O)n3ccc(C)cc3n2)cc1	85% (inactive)

SMILES	survival
COc1ccc2c(c1)c1c(c(=O)n(CCc3ccccc3)c(=O)n1Cc1ccccc1)n2C	57% (inactive)
CC(C)c1ccc2oc(-c3ccc(NC(=O)c4cc5ccccc5o4)cc3)nc2c1	61% (inactive)
O=C(NCc1ccccc1)C1CCN(c2ncnc3c2nc2n3CCCCC2)CC1	82% (inactive)
COc1cccc(/C=N/c2nc3ccccc3n2C)c1O	106% (inactive)
COc1ccc(C2=C(C)C(N3CCC(C(=O)NCc4ccco4)CC3)=NS2(=O)=O)cc1	56% (inactive)
CCSc1nc2c(c(=O)[nH]c(=O)n2C)n1CC(O)COc1ccc(Cl)cc1 (stereo unspecified)	161% (inactive)
CCOc1ccc(NC(=O)CCc2c(C)nc3cc(-c4ccccc4OC)nn3c2C)cc1	76% (inactive)
C=CCN1C(=O)C(C)(C)N(C(C)=O)c2ccccc21	121% (inactive)
O=C(CCn1ccc2cc(S(=O)(=O)N3CCCC3)ccc21)NCc1cccc(Cl)c1	-1% (active)
COc1cccc(OC)c1C(=O)Nc1cccc(-c2cn3ccsc3n2)c1	72% (inactive)
Cc1ccc(S(=O)(=O)Nc2cc3c(cc2C)n(C)c(=O)c(=O)n3C)cc1	-4% (active)
CC1CCCCN1c1c(S(=O)(=O)c2ccc(Cl)cc2)cnc2ccccc12 (stereo unspecified)	3% (active)
CCOc1cccc2sc(=NC(=O)c3ccc(S(=O)(=O)N4CCOCC4)cc3)n(C)c12	83% (inactive)
COc1ccc(Nc2cc(C(=O)NCc3ccccc3)c3ccccc3n2)cc1	112% (inactive)
CSc1nnc(COc2ccc(Cl)cc2)n1C	101% (inactive)
Cc1ccc(-c2nnn3c2nc(N2CCC(C)CC2)c2ccccc23)cc1	-2% (active)
COc1ccc(C(=O)NC2CC(=O)N(c3ccc4c(c3)OCCO4)C2)cc1 (stereo unspecified)	143% (inactive)
Cc1cccc(OCC(=O)Nc2ccc(Cl)c(-c3nc4ncccc4o3)c2)c1C	38% (inactive)
Cc1ccc(N2CCN(S(=O)(=O)c3cc(C(=O)Nc4cc(Cl)cc(Cl)c4)ccc3F)CC2C)cc1 (stereo unspecified)	71% (inactive)
O=C(CSc1nccn1Cc1ccccc1)Nc1ccc2c(c1)OCO2	138% (inactive)
COc1ccc(-c2cc(C)no2)cc1S(=O)(=O)N1CCc2ccccc21	76% (inactive)

SMILES	survival
COc1cccc(-c2nnc3sc(CN4CCCCC4)cn23)c1	68% (inactive)
CC1CCc2c(sc3ncnc(NCCOCCO)c23)C1 (stereo unspecified)	106% (inactive)
CCOC(=O)c1c(Oc2ccc(OC)cc2)nnc(-c2ccccc2)c1-c1ccccc1	91% (inactive)
Cc1ccc(OCC(=O)Nc2nnc(S(=O)(=O)N3CCc4ccccc43)s2)cc1	24% (inactive)
O=C(c1cccn1-c1nnc(N2CCCCC2)s1)N1CCN(c2ccccc2)CC1	-3% (active)
CCOCCn1ccc2c(OCC(=O)Nc3cccc([N+](=O)[O-])c3)cccc2c1=O	128% (inactive)
Cc1oc2ncnc(N3CCCCC3)c2c1C(=O)NCC1CCN(Cc2ccc(F)cc2)CC1	90% (inactive)
COc1ccccc1OC(C)C(=O)N1CCN(CCc2ccccn2)CC1 (stereo unspecified)	82% (inactive)
COC(=O)c1cccc(S(=O)(=O)N2CCC(NC(=O)Nc3cccc(F)c3)CC2)c1	110% (inactive)
COc1cccc(C(=O)Nc2nc(-c3nnn(-c4cccc(Cl)c4C)c3C)ns2)c1	-6% (active)
Cc1ccc(-c2cc(C(=O)Oc3ccccc3)c3cc(C)ccc3n2)cc1	65% (inactive)
COc1ccc(C(=O)/C=C/c2cn(CC(O)CN3CCc4ccccc43)c3ccccc23)cc1OC (stereo unspecified)	87% (inactive)
Cc1ccc(CNC(=O)C2CCCCN2S(=O)(=O)c2ccc(F)cc2)cc1 (stereo unspecified)	91% (inactive)
Cc1onc(-c2c(Cl)cccc2Cl)c1C(=O)n1c(C)nc2ccccc21	105% (inactive)
CC(C)CCNc1ncnc2c1nnn2Cc1ccccc1	111% (inactive)
CCOC(=O)c1[nH]c(C)c(CCC(=O)NCc2cccc(C)c2)c1C	105% (inactive)
CC(C)c1ccc(C2=CC(c3cccc(Cl)c3)n3c(nc4ccccc43)N2)cc1 (stereo unspecified)	60% (inactive)
Cn1ccc2cc(S(=O)(=O)N3CCN(C(=O)Nc4cccc(F)c4)CC3)ccc21	74% (inactive)
Cc1cn2c(=O)cc(COC(=O)COc3ccc(C)c(C)c3)nc2s1	63% (inactive)
